Common to all, as to details: mRNA level, 48 h; actives raise or lower the signal
Read-out in test [1]: Cytochrome P450 (CYP2B6), CYP2B6 (gene 1555)
Description: LTEA_HepaRG_CYP2B6: Life Technologies and Expression Analysis (LTEA) Assay for Cytochrome P450 (CYP2B6) using HepaRG (AID 2283481). The procedure, abridged: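 Differentiated human HepaRG cells in serum-free induction medium, dosed in duplicate for 48 h over 8 half-log concentrations topping at 100 uM (0.5% DMSO). CYP2B6 mRNA measured by TaqMan qRT-PCR, normalized to ACTB, GAPDH, POLR2A; bidirectional fit versus DMSO.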

Read-out in test [2]: Cytochrome P450 2C19 (Homo sapiens) (UniProt P33261)
As to the kind of experiment: LTEA_HepaRG_CYP2C19: Life Technologies and Expression Analysis (LTEA) Assay for CYP2C19 using HepaRG (AID 2283482). The procedure, abridged: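 Differentiated HepaRG cells in serum-free induction medium exposed 48 h in duplicate, 8 concentrations from 100 uM by half-log steps in 0.5% DMSO. CYP2C19 mRNA measured by TaqMan qRT-PCR, normalized to ACTB, GAPDH, POLR2A. Bidirectional fit versus DMSO.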

Read-out in a further test: CYP2C8 (gene 1558)
As to the kind of experiment: LTEA_HepaRG_CYP2C8: Life Technologies and Expression Analysis (LTEA) Assay for CYP2C8 using HepaRG (AID 2283483). The procedure, abridged: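 This is a transcriptional endpoint in HepaRG cultures: 48 h exposure, highest concentration 100 uM. CYP2C8 mRNA is quantified by TaqMan qRT-PCR.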

Read-out in a further test: CYP2C9 (gene 1559)
As to the kind of experiment: LTEA_HepaRG_CYP2C9: Life Technologies and Expression Analysis (LTEA) Assay for CYP2C9 using HepaRG (AID 2283484). The procedure, abridged:
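Eight-point concentration-response (highest 100 uM, half-log dilutions) in HepaRG cells for 48 h; CYP2C9 expression by qRT-PCR normalized to ACTB, GAPDH, POLR2A. Bidirectional fit, DMSO baseline.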

Read-out in the next test: CYP2E1 (gene 1571)
As to the kind of experiment: LTEA_HepaRG_CYP2E1: Life Technologies and Expression Analysis (LTEA) Assay for CYP2E1 using HepaRG (AID 2283485). In a few lines:
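Assay uses 48 h exposure of HepaRG hepatic cells, eight concentrations to 100 uM. Expression of CYP2E1 is quantified by TaqMan qRT-PCR with ACTB, GAPDH and POLR2A normalization; curves fitted in both directions relative to vehicle.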

Read-out in another test: CYP4A11 (gene 1579)
As to the kind of experiment: LTEA_HepaRG_CYP4A11: Life Technologies and Expression Analysis (LTEA) Assay for CYP4A11 using HepaRG (AID 2283486). The procedure, abridged:
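Differentiated HepaRG cells, 48 h after plating, exposed in duplicate for 48 h to 8 half-log concentrations up to 100 uM in 0.5% DMSO in serum-free induction medium. CYP4A11 mRNA measured by TaqMan qRT-PCR, normalized to ACTB, GAPDH and POLR2A.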

Read-out in test [3]: Cytochrome P450 3A4 (Homo sapiens) (UniProt P08684)
Description: LTEA_HepaRG_CYP3A4: Life Technologies and Expression Analysis (LTEA) Assay for CYP3A4 using HepaRG (AID 2283487). In a few lines: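 Differentiated HepaRG cells, plated 48 h, then dosed 48 h in serum-free induction medium with 0.5% DMSO, 8 half-log concentrations up to 100 uM, duplicate. CYP3A4 mRNA by qRT-PCR, normalized to ACTB/GAPDH/POLR2A; bidirectional fit versus DMSO.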

Read-out in test [4]: DNA damage-inducible transcript 3 (DDIT3), DDIT3 (gene 1649)
As to the kind of experiment: LTEA_HepaRG_DDIT3: Life Technologies and Expression Analysis (LTEA) Assay for DNA damage-inducible transcript 3 (DDIT3) using HepaRG (AID 2283488). In a few lines:
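Eight-point concentration-response (100 uM highest, half-log dilutions) in HepaRG, 48 h, duplicate wells. Endpoint: qRT-PCR mRNA, normalized (ACTB, GAPDH, POLR2A), bidirectional fitting with DMSO as baseline.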

Read-out in test [5]: Pro-epidermal growth factor (Homo sapiens) (UniProt P01133)
As to the kind of experiment: LTEA_HepaRG_EGF: Life Technologies and Expression Analysis (LTEA) Assay for Epidermal growth factor (EGF) using HepaRG (AID 2283489). In a few lines: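 HepaRG cells (~100,000/well, 48 h pre-culture) exposed in duplicate for 48 h in serum-free induction medium to 8 half-log concentrations up to 100 uM in 0.5% DMSO. EGF mRNA by qRT-PCR, normalized to ACTB/GAPDH/POLR2A; bidirectional fit versus DMSO.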

Read-out in test [6]: Early growth response protein 1 (EGR1) transcription factor, EGR1 (gene 1958)
Description: LTEA_HepaRG_EGR1: Life Technologies and Expression Analysis (LTEA) Assay for Early growth response protein 1 (EGR1) transcription factor using HepaRG (AID 2283490). The procedure, abridged:
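EGR1 expression change in human HepaRG after 48 h chemical exposure, assessed by housekeeping-normalized qRT-PCR; concentration-response up to 100 uM, fitted in both directions against DMSO controls.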

Read-out in test [7]: Cytochrome P450 3A7 (Homo sapiens) (UniProt P24462)
As to the kind of experiment: LTEA_HepaRG_CYP3A7: Life Technologies and Expression Analysis (LTEA) Assay for CYP3A7 using HepaRG (AID 2283492). In a few lines: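 Differentiated HepaRG cells in serum-free induction medium exposed 48 h in duplicate to 8-point half-log series from 100 uM top in 0.5% DMSO. CYP3A7 mRNA by qRT-PCR, normalized to ACTB/GAPDH/POLR2A, bidirectional fit versus DMSO.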

Read-out in the next test: CYP3A5 (gene 1577)
Description: LTEA_HepaRG_CYP3A5: Life Technologies and Expression Analysis (LTEA) Assay for CYP3A5 using HepaRG (AID 2283493). The procedure, abridged:
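Readout was CYP3A5 mRNA by qRT-PCR. HepaRG cultures were exposed for 48 h in serum-free induction medium to chemicals at up to 100 uM, and responses were fitted in both directions relative to DMSO vehicle.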

Read-out in test [8]: Fatty Acid-Binding Protein 1 (FABP1), FABP1 (gene 2168)
As to the kind of experiment: LTEA_HepaRG_FABP1: Life Technologies and Expression Analysis (LTEA) Assay for Fatty Acid-Binding Protein 1 (FABP1) using HepaRG (AID 2283494). The procedure, abridged: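 Values reflect bidirectional concentration-response fitting of FABP1 mRNA change against 0.5% DMSO controls. Human HepaRG cultures received eight half-log doses (top 100 uM) for 48 h; expression quantified by TaqMan qRT-PCR with housekeeping-gene normalization.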

Read-out in test [9]: Cytochrome P450 4A22 (Homo sapiens) (UniProt Q5TCH4)
As to the kind of experiment: LTEA_HepaRG_CYP4A22: Life Technologies and Expression Analysis (LTEA) Assay for Cytochrome P450 4A22 (CYP4A22) using HepaRG (AID 2283495). In a few lines:
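Differentiated HepaRG cells in serum-free induction medium exposed 48 h in duplicate to eight half-log concentrations up to 100 uM in 0.5% DMSO. CYP4A22 mRNA quantified by TaqMan qRT-PCR, normalized to ACTB, GAPDH and POLR2A; bidirectional fit versus DMSO.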

Read-out in test [10]: Cytochrome P450 7A1 (Homo sapiens) (UniProt P22680)
As to the kind of experiment: LTEA_HepaRG_CYP7A1: Life Technologies and Expression Analysis (LTEA) Assay for Cytochrome P450 7A1 (CYP7A1) using HepaRG (AID 2283496). In a few lines:
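Using 0.5% DMSO as vehicle and baseline, chemicals were tested in duplicate over an 8-point range from 100 uM on HepaRG cells for 48 h; qRT-PCR signals were normalised to ACTB, GAPDH and POLR2A.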

Read-out in test [11]: Glutathione S-Transferase (GSTA2), GSTA2 (gene 2939)
As to the kind of experiment: LTEA_HepaRG_GSTA2: Life Technologies and Expression Analysis (LTEA) Assay for Glutathione S-Transferase (GSTA2) using HepaRG (AID 2283497). In a few lines: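 Oxidative-stress marker GSTA2 is quantified by TaqMan qRT-PCR in HepaRG cultures treated 48 h across an eight-point range to 100 uM. Expression is normalized to endogenous controls and compared with 0.5% DMSO vehicle.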

Read-out in test [12]: Glutamate-cysteine ligase catalytic (GCLC), GCLC (gene 2729)
Description: LTEA_HepaRG_GCLC: Life Technologies and Expression Analysis (LTEA) Assay for Glutamate-cysteine ligase catalytic (GCLC) using HepaRG (AID 2283498). In a few lines: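 Oxidative-stress marker GCLC is measured as mRNA change in human HepaRG liver cells after 48 h chemical treatment in 0.5% DMSO, eight concentrations from 100 uM. Activity is fitted bidirectionally against vehicle.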

Read-out in test [13]: growth arrest and DNA damage 45 (GADD45G), GADD45G (gene 10912)
Description: LTEA_HepaRG_GADD45G: Life Technologies and Expression Analysis (LTEA) Assay for growth arrest and DNA damage 45 (GADD45G) using HepaRG (AID 2283499). In a few lines: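 Differentiated human HepaRG cells, 48 h post-plating, exposed 48 h in serum-free induction medium to 8 half-log concentrations (top 100 uM, 0.5% DMSO) in duplicate. GADD45G mRNA measured by Fluidigm TaqMan qRT-PCR, normalized to ACTB, GAPDH, POLR2A; bidirectional fit versus DMSO.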

Read-out in test [14]: Glutamate-cysteine ligase regulatory (GCLM), GCLM (gene 2730)
As to the kind of experiment: LTEA_HepaRG_GCLM: Life Technologies and Expression Analysis (LTEA) Assay for Glutamate-cysteine ligase regulatory (GCLM) using HepaRG (AID 2283500). In a few lines: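 In this multiplexed HepaRG gene-expression assay, GCLM mRNA change after 48 h treatment (8 concentrations, max 100 uM) was scored against DMSO by bidirectional curve fitting.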

Read-out in test [15]: Ezrin (EZR), EZR (gene 7430)
Description: LTEA_HepaRG_EZR: Life Technologies and Expression Analysis (LTEA) Assay for Ezrin (EZR) using HepaRG (AID 2283491). The procedure, abridged: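 EZR transcript levels came from Fluidigm qRT-PCR and were normalized to three housekeeping genes after 48 h chemical exposure of HepaRG cells. Dosing used an 8-point half-log series with a 100 uM top concentration in 0.5% DMSO, tested in duplicate; both directions were fitted versus vehicle.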

Activity calls are given as the source filed them. The calls were made as follows: active = hit-call score of the fitted dose curve at least 0.9, where 1 is the maximum; inactive = score below 0.9.

Our source for the outcome and AC50 values is PubChem BioAssay (EPA / NIEHS).

Sequence of Cytochrome P450 2C19 (Homo sapiens) (P33261 whole entry, looked up): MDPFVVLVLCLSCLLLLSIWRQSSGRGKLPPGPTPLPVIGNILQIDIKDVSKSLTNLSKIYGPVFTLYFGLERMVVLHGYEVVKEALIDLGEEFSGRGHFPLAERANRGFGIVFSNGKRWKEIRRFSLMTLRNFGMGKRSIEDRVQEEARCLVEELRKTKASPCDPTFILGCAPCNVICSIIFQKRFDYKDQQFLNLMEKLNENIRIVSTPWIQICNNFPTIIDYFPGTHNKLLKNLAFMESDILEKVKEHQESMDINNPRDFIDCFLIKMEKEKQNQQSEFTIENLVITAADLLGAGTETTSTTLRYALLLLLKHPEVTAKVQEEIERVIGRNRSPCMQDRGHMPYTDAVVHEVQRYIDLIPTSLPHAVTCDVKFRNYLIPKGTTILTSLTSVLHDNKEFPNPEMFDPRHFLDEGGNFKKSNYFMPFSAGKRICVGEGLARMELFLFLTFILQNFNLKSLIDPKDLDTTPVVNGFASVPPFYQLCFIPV
Sequence of Cytochrome P450 3A7 (Homo sapiens) (P24462 whole entry, looked up): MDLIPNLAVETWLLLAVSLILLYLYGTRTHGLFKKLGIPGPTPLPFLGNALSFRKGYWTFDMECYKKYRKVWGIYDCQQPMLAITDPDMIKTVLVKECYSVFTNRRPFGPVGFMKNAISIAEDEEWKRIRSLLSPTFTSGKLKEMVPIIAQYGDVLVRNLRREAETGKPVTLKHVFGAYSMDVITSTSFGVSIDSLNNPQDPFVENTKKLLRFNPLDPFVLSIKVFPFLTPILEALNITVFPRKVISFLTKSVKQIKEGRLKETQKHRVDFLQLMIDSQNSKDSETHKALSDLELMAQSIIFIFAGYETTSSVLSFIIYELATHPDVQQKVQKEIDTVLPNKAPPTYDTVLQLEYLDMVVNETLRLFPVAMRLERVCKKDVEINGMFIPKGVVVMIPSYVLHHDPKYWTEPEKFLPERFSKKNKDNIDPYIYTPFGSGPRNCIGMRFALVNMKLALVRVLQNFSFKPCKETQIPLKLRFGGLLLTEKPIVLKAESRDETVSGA
Sequence of Cytochrome P450 3A4 (Homo sapiens) (P08684 whole entry, looked up): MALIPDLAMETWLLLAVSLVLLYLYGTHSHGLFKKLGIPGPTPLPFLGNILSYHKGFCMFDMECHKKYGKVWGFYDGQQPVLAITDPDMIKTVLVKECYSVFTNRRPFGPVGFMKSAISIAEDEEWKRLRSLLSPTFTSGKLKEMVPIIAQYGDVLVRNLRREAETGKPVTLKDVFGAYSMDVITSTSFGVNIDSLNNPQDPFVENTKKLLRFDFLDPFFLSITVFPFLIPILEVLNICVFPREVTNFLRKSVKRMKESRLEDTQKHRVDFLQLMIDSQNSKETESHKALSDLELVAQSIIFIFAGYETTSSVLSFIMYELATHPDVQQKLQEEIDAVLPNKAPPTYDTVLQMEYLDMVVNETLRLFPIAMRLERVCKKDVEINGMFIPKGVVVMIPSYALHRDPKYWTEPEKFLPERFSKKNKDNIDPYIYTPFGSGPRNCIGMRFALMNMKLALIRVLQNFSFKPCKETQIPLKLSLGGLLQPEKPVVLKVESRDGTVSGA

As to `c1ccc(C2CO2)cc1` (stereo not given), the outcome (in test [1]; in test [2]; with CYP2C8 (gene 1558); with CYP2C9 (gene 1559); in the test with CYP2E1 (gene 1571); with CYP4A11 (gene 1579)) was inactive. Further, the result (in [3]; in test [4]; in [5]; in [6]; in test [7]; in the test with CYP3A5 (gene 1577)) was inactive. Moreover, the molecule was classed as inactive in [8], in test [9], in [10], in test [11], in [12] and in [13]. Further, the outcome in test [14] was inactive.

What is called AC50 is the midpoint of the concentration-response curve, whichever way the signal moves. On to `COC(=O)Nc1nc2ccccc2[nH]1`, for which, in [1], the AC50 is 3.97 µM (active). Moreover, the result (in [2]; with CYP2C8 (gene 1558); with CYP2C9 (gene 1559); in the test with CYP2E1 (gene 1571); with CYP4A11 (gene 1579); in test [4]) was inactive. For the same molecule, the molecule was classed as inactive in test [5], in test [6], in [15], in test [7], in [8] and in test [9]. Besides, the result in [10], in test [11], in [12], in test [13] and in test [14] was inactive.

On to `O=C(Oc1ccc(Br)cc1)N1CCN2CCC1CC2`, for which the concentration at half-maximal activity (AC50) was 6.42 µM (active) in [1]; 15.2 µM (active) in test [2]; 63.8 µM (active) in the test with CYP2E1 (gene 1571); 34.9 µM (active) in the test with CYP4A11 (gene 1579); 33.3 µM (active) in test [3]; 31.6 µM (active) in test [8]. Moreover, the AC50 in test [9] was 40 µM (active). Moreover, the molecule was classed as inactive (in the test with CYP2C8 (gene 1558); with CYP2C9 (gene 1559); in [4]; in test [5]; in test [6]; in test [7]). Moreover, the result in test [10], in test [11], in [12], in test [13] and in [14] was inactive.
